# Tests used:
# Assay in all cases: DAPPL (digital affinity profiling via proximity ligation, sequencing); 10 mM Tris-HCl pH 7.5, 50 mM NaCl, 1 mM DTT, 4% glycerol, room temperature, 30 min; GST-TFs on glutathione beads, 16-mer random dsDNA library, 0.1% formaldehyde crosslink after washing; high values mean tight binding
# Conditions in all cases: protein: recombinant; tags: N-terminal GST; dsDNA, one strand shown
# FEV = target: T1, FEV (Homo sapiens, UniProt Q99581 1-238)
# T1 sequence: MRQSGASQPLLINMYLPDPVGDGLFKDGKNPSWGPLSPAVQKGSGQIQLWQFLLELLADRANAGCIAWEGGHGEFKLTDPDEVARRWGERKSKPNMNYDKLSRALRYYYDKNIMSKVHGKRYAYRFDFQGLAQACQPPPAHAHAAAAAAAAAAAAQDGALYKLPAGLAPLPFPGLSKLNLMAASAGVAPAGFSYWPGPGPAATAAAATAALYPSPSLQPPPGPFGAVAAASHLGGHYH
# Summary of the method: (§1)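 GST fusions of human transcription factors were expressed in yeast and captured with glutathione beads. Once given DNA barcodes and pooled alongside a tag-only sample, they were incubated for 30 min at room temperature with 200 nmole of a random double-stranded 16-mer DNA library in Tris/NaCl/DTT/glycerol buffer, then washed, crosslinked (0.1% formaldehyde), proximity-ligated, PCR-amplified and sequenced on an Illumina NextSeq500. The binding signal of each hexamer is its read frequency for a factor divided by its frequency for the tag-only sample.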
# ETV5 = ETV5 (Homo sapiens, UniProt P41161 1-510)
# Summary of the method: as §1
# SPIC = target: T2, SPIC (Homo sapiens, UniProt Q8N5J4 1-248)
# T2 sequence: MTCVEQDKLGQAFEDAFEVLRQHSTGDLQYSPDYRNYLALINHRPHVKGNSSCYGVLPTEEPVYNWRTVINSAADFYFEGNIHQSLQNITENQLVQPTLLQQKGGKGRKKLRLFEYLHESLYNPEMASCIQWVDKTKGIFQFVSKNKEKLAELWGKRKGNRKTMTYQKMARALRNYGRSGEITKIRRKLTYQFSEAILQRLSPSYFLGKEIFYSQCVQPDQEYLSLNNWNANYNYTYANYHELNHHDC
# Summary of the method: as §1
# ELF4 = ELF4 (Homo sapiens, UniProt Q99607 1-663)
# Summary of the method: as §1
# ELK4 = target: T3, ELK4 (Homo sapiens, UniProt P28324-2 1-405)
# T3 sequence: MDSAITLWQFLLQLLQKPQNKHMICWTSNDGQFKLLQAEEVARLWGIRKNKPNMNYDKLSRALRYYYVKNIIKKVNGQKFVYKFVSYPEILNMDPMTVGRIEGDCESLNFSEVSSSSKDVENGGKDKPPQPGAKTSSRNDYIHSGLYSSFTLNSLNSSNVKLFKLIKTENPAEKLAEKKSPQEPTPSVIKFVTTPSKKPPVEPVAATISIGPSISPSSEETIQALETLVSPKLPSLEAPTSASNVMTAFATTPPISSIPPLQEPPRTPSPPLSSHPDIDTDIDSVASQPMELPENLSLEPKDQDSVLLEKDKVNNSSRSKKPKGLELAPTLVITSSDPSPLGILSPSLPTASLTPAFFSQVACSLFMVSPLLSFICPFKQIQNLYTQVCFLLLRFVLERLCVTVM
# Summary of the method: as §1
# ETV2 = target: T4, ETV2 (Homo sapiens, UniProt O00321 1-342)
# T4 sequence: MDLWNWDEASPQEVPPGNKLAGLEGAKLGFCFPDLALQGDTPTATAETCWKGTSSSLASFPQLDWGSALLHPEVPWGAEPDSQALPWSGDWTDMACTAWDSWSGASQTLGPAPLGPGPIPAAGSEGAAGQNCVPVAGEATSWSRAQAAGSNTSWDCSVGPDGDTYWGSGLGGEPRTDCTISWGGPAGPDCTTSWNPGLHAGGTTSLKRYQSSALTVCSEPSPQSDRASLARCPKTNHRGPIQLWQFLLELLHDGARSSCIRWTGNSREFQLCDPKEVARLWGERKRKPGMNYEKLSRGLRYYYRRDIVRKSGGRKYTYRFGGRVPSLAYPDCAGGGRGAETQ
# Summary of the method: as §1
# ELF3 = target: T5, ELF3 (Homo sapiens, UniProt P78545 1-371)
# T5 sequence: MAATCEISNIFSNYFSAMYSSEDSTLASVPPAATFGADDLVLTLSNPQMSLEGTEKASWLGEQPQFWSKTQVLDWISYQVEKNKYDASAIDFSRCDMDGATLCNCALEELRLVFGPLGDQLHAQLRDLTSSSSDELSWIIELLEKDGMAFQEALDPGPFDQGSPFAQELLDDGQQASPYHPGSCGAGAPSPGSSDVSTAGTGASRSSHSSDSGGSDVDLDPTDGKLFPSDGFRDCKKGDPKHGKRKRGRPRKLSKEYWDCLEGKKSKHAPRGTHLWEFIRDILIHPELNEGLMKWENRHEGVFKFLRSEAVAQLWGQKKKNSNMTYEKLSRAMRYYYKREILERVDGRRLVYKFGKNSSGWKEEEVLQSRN
# Summary of the method: as §1
# ETV1 = ETV1 (Homo sapiens, UniProt P50549 1-477)
# Summary of the method: as §1
# ERF = target: T6, ERF (Homo sapiens, UniProt P50548 1-548)
# T6 sequence: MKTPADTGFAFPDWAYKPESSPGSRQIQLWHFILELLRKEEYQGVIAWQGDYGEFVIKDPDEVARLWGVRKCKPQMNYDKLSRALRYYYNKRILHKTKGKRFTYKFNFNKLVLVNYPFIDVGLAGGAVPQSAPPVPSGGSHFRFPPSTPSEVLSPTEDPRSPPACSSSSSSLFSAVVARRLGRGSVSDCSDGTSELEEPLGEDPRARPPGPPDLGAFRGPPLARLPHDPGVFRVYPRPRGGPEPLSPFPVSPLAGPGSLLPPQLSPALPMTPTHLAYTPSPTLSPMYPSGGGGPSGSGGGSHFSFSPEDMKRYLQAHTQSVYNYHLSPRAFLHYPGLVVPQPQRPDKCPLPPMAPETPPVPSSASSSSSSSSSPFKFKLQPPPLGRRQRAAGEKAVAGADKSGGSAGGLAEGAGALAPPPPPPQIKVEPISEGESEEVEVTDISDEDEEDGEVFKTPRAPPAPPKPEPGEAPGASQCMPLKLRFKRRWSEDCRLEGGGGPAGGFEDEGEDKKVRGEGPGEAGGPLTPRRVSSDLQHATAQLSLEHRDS
# Summary of the method: as §1
# ETV3L = target: T7, ETV3L (Homo sapiens, UniProt Q6ZN32 1-361)
# T7 sequence: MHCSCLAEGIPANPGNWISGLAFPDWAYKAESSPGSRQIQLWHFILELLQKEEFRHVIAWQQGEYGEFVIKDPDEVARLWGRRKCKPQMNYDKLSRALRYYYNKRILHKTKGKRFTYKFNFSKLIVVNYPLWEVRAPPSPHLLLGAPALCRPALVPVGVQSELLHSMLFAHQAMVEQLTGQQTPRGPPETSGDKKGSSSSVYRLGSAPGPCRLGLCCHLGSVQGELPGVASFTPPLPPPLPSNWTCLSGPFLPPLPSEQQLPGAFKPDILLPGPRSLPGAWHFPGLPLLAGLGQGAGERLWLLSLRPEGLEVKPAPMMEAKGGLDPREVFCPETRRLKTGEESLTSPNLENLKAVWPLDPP
# Summary of the method: as §1
# ETS2 = target: T8, ETS2 (Homo sapiens, UniProt P15036 1-469)
# T8 sequence: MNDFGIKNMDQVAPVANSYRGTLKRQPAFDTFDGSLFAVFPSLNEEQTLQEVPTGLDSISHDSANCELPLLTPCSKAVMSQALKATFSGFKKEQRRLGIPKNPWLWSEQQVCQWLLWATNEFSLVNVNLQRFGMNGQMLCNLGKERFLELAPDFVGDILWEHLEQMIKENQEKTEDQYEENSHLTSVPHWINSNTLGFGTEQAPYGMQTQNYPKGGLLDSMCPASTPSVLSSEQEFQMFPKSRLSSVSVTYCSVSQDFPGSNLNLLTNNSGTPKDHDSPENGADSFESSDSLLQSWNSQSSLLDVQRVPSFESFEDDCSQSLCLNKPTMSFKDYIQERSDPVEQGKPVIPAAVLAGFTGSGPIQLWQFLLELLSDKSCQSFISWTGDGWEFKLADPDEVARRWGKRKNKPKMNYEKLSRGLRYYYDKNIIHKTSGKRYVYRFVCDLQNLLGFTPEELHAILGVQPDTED
# Summary of the method: as §1
# SPDEF = target: T9, SPDEF (Homo sapiens, UniProt O95238 1-335)
# T9 sequence: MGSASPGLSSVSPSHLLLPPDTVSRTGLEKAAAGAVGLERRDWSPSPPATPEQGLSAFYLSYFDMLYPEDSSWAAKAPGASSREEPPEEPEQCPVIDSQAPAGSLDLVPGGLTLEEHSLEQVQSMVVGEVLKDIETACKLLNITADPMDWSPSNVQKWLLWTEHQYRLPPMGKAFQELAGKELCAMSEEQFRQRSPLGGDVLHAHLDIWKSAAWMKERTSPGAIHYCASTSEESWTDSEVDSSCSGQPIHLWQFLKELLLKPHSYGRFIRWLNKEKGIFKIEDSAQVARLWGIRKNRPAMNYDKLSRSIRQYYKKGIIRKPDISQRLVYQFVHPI
# Summary of the method: as §1
# ETV7 = target: T10, ETV7 (Homo sapiens, UniProt Q9Y603 1-341)
# T10 sequence: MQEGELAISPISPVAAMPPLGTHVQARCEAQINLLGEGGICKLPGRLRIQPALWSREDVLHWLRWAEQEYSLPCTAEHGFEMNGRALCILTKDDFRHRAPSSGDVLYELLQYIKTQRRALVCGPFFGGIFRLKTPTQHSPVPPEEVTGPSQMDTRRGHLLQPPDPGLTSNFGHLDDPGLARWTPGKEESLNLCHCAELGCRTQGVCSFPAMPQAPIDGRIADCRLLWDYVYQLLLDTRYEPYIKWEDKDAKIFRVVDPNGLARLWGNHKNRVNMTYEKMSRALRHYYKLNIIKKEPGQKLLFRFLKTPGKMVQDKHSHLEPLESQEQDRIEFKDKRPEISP
# Summary of the method: as §1
# ELF5 = target: T11, ELF5 (Homo sapiens, UniProt Q9UKW6-2 1-255)
# T11 sequence: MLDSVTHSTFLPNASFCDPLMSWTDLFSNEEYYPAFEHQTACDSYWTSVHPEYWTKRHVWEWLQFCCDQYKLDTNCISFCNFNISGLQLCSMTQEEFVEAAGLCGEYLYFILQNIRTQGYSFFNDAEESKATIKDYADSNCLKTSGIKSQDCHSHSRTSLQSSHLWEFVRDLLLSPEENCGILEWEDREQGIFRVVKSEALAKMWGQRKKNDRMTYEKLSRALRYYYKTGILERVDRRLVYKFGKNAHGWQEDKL
# Summary of the method: as §1
# ETV3 = target: T12, ETV3 (Homo sapiens, UniProt P41162-2 1-143)
# T12 sequence: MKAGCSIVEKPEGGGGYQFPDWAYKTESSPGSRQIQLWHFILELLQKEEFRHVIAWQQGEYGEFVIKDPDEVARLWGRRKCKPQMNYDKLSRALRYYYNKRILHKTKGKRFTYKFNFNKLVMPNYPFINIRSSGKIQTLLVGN
# Summary of the method: as §1
# ETV6 = ETV6 (Homo sapiens, UniProt P41212 1-452)
# Summary of the method: as §1
# ETV6, sequence (P41212 whole entry): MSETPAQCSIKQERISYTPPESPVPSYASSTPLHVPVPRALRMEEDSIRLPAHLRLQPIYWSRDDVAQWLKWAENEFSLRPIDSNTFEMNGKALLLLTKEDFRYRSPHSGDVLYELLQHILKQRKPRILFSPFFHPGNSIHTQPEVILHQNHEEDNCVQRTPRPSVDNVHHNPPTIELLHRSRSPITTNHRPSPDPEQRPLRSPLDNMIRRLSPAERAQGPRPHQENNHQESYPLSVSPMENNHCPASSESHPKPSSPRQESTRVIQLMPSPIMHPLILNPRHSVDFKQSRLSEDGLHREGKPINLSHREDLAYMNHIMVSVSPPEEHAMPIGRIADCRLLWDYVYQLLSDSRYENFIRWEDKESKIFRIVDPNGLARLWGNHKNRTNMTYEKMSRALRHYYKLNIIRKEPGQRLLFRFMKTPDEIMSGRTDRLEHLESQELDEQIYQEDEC
# ETV5, sequence (P41161 whole entry): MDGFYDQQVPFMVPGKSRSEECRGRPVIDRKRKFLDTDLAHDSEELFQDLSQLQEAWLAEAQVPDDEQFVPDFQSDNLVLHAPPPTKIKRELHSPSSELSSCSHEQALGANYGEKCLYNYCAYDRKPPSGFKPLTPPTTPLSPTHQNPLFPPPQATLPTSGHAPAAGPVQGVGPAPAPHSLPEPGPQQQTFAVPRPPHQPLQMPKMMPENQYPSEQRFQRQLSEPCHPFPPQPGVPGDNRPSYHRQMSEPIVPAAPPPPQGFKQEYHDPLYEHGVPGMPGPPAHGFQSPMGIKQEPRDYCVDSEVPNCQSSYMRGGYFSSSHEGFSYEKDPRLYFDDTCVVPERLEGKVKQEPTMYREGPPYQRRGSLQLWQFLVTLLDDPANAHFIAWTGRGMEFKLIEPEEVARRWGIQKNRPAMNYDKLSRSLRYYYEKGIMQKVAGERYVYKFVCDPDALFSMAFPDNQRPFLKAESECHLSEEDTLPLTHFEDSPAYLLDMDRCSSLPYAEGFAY
# ELF4, sequence (Q99607 whole entry): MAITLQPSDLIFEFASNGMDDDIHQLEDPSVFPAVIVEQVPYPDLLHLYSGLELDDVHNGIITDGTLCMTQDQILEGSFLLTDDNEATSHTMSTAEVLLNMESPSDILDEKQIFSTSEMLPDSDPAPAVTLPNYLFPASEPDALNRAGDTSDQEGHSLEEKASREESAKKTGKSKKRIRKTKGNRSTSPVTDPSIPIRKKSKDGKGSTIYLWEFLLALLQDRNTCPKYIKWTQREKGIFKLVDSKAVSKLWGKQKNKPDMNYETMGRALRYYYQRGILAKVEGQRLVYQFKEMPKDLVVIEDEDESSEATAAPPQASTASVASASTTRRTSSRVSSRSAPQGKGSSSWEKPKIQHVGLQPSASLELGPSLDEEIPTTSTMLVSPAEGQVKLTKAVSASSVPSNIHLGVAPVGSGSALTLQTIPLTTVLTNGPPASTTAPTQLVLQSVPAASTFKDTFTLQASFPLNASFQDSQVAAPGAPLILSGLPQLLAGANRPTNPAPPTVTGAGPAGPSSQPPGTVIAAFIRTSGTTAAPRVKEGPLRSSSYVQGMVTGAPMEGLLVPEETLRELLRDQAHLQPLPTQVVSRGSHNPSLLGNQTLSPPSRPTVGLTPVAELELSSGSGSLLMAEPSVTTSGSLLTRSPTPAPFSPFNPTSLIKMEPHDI
# ETV1, sequence (P50549 whole entry): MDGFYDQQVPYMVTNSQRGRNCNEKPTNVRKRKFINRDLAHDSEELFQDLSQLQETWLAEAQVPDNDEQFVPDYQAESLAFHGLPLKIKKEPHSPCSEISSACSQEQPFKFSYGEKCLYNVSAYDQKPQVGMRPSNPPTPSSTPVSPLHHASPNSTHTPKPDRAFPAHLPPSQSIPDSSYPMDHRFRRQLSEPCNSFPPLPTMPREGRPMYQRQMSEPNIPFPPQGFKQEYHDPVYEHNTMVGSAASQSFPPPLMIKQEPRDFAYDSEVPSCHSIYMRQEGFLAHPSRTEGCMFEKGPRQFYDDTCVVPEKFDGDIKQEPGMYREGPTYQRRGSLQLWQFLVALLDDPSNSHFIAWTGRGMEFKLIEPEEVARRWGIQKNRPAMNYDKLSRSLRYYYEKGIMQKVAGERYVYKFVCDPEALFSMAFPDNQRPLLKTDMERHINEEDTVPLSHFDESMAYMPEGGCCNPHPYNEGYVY
sequence,measurement,setting,value
CATAAC,binding signal,FEV,"1.08 fold enrichment (6-mer frequency, TF over GST control)"
same,binding signal,ETV5,"1.16 fold enrichment (6-mer frequency, TF over GST control)"
same,binding signal,SPIC,"1.2 fold enrichment (6-mer frequency, TF over GST control)"
same,binding signal,ELF4,"1.1 fold enrichment (6-mer frequency, TF over GST control)"
same,binding signal,ELK4,"1.25 fold enrichment (6-mer frequency, TF over GST control)"
same,binding signal,ETV2,"1.11 fold enrichment (6-mer frequency, TF over GST control)"
same,binding signal,ELF3,"1.13 fold enrichment (6-mer frequency, TF over GST control)"
same,binding signal,ETV1,"1.1 fold enrichment (6-mer frequency, TF over GST control)"
same,binding signal,ERF,"1.12 fold enrichment (6-mer frequency, TF over GST control)"
same,binding signal,ETV3L,"1.18 fold enrichment (6-mer frequency, TF over GST control)"
same,binding signal,ETS2,"1.19 fold enrichment (6-mer frequency, TF over GST control)"
same,binding signal,SPDEF,"1.15 fold enrichment (6-mer frequency, TF over GST control)"
same,binding signal,ETV7,"1.18 fold enrichment (6-mer frequency, TF over GST control)"
same,binding signal,ELF5,"1.15 fold enrichment (6-mer frequency, TF over GST control)"
same,binding signal,ETV3,"1.17 fold enrichment (6-mer frequency, TF over GST control)"
same,binding signal,ETV6,"1.23 fold enrichment (6-mer frequency, TF over GST control)"
